Measurements: PubChem BioAssay AID624416 (The Scripps Research Institute Molecular Screening Center, 2012)
Screen size: about 360,000 compounds; about 1,500 (0.42%) were called active. Only a selection was taken, and actives are over-represented in it overall. Unmarked numbers belong to inactive results. No stated cut-off is given here; in the data, active means inhibition above about 8.5%; inactive means the rest.

system: HIV-1 gp120 / PG9 antibody interaction; assay: small molecules engaging PG9 antibody – biochemical, TR-FRET, primary screen (AID 624416); settings: TR-FRET gp120-PG9 antibody binding; at 6.7 µM; hits give high values

SMILES	inhibition
COc1ccc(Sc2ccc(NC(=O)c3cccc(Cl)c3)cc2C#N)cc1	-1.17%
CCN(CC)S(=O)(=O)c1cc(C(=O)Nc2ccccn2)ccc1C	-1.5%
Cc1ccc(C(=O)NCC(=O)OCc2nnc(-c3ccccc3)o2)cc1	1.54%
CN1C(=O)C(Br)(Br)CC1c1cccnc1 (stereo not given)	-0.49%
CC(=O)Nc1ccc(C(=O)CSc2nc3ccc(C)cc3[nH]2)cc1	-0.81%
S=c1ccc2ccccc2[nH]1	1.87%
CCOc1cccc(NC(=O)Cn2nc(-c3ccc4c(c3)OCCO4)ccc2=O)c1	9.11% (active)
c1ccc(Cc2ccc(OCCn3ccnc3)cc2)cc1	-0.66%
COC(=O)[C@]12C[C@H](CC(=O)NCCCCc3ccccc3)C(=O)N(Cc3ccc4c(c3)OCO4)C1=C[C@H](C(C)(C)C)O[C@@H]2C	1.2%
COC(=O)c1ccc(NC(=S)Nc2cccc(C)n2)cc1	17.4% (active)
CC(NS(=O)(=O)c1ccc(Cl)cc1)C(=O)Nc1ccc2c(c1)OCCO2 (stereo not given)	0.53%
CCOC(=O)N1CCN(S(=O)(=O)c2ccc(-n3cnnn3)cc2)CC1	-0.23%
COc1ccccc1Cc1c(-c2ccc(F)cc2)nc2ccc(C)cn12	1.73%
CCOC(=O)C1=C(C(=O)OCC)C2N(Cc3ccc(C#N)cc3)c3ccccc3[C@@]23C[C@@H](C(=O)OC)N(S(=O)(=O)c2ccc(F)cc2)C3=N1 (stereo not given in full)	-0.21%
CN1CCCc2nc(-c3ccccc3)ccc21	-1.37%
COc1ccc(CC(=O)Nc2ccc(-c3nnc(-c4ccccc4)o3)cc2)cc1	9.44% (active)
N#Cc1cccc(C(=O)NCC2CCN(C(=O)C(=O)c3cc4ccccc4o3)CC2)c1	-0.57%
CC1CCCN(c2cccc3c2S(=O)(=O)N(Cc2ccc(F)cc2)[C@@H](C)[C@H](c2ccccc2)O3)C1 (stereo not given in full)	0.43%
Cc1ccc(-n2ncc3c2ncn2nc(-c4ccco4)nc32)c(C)c1	1.54%
COc1ccc(-c2ccc3c(n2)CCCN3S(=O)(=O)c2ccc(C)cc2)cc1	-0.15%
Cc1ccc(N)cc1CN1CCN(c2ncc(Cc3ccccc3)cn2)CC1	-3.21%
O=C(COC(=O)c1cc2c(s1)CCCC2)NCc1ccccc1Cl	-0.89%
CCCCCCCCN1C(=O)[C@@H](CC(=O)NCc2ccc(C)o2)C[C@@]2(C(=O)OC)C1=C[C@H](C(C)(C)C)O[C@@H]2C	0.05%
COc1ccc(Cl)cc1NC(=O)Cn1nc(-c2ccc(C)cc2)n(C)c1=S	11% (active)
CCCc1nc(SCC(=O)Nc2ccc(S(=O)(=O)N(C)C)cc2)c2ccccc2n1	27% (active)
